Results as given in PubChem BioAssay AID504832 (National Center for Advancing Translational Sciences (NCATS), 2011).
Among all 310,000 compounds or so, about 18,000 (5.8%) were called active. Inconclusive results (about 22%) are left out. The full list was thinned out, with actives kept by preference. Unmarked numbers belong to inactive results. Calls follow the shape of the dose curve; as a rule, active = well fitted inhibition curve with a large enough effect; inconclusive = small, poorly fitted or top-dose-only effect, or another doubt; inactive = no such curve, though single readings can be large or run the other way.
% is scaled to controls: 0 for no effect and ±100 for the full control effect; potency is read from the fitted curve at half-maximal effect.

Test: Primary qHTS for delayed death inhibitors of the malarial parasite plastid, 48 hour incubation
Conditions: P. falciparum luciferase growth in erythrocytes; series mostly up to 28.7 µM; activity change, negative = inhibition: at the top concentration
How it was run: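 Growth was read as firefly luciferase luminescence after a 48 h, 37 C, 5% CO2 exposure of compounds to reporter-bearing P. falciparum cultures (0.1% parasitemia, 2% hematocrit final) in Albumax-supplemented RPMI 1640.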
With `Cc1ccc(-c2nn(-c3ccc(F)cc3)cc2C(=O)NCC(c2cccs2)N2CCOCC2)cc1` (stereo not drawn) the Potency was 10.4 µM (active).
With `O=C(NCc1ccccc1)C(c1ccccc1)N(C(=O)c1csnn1)c1ccc(F)cc1` (stereo not drawn) the “activity change, negative = inhibition” value was -14.5%.
With `O=C(CN1CCN(C(=O)C2CCCO2)CC1)Nc1c(Cl)cccc1Cl` (stereo not drawn) the “activity change, negative = inhibition” value was 0.239%.
In the case of `O=C(CN1CCCCCC1)Nc1ccc(Cl)cc1F`, the “activity change, negative = inhibition” value was 25.3%.
With `CC1CN(C(=O)CCC(=O)NCc2cccnc2)c2ccccc2O1` (stereo not drawn) the “activity change, negative = inhibition” value was 8.83%.
For `Nc1nc(SCC(=O)Nc2ccc(Cl)c([N+](=O)[O-])c2)n[nH]1`, the “activity change, negative = inhibition” value was -18.9%.
With `Cc1ccc(N(CC(=O)NCC2CCCO2)C(=O)CNS(=O)(=O)c2ccc(Cl)cc2)cc1` (stereo not drawn) the “activity change, negative = inhibition” value was 6.36%.
With `CCC(C)NC(=O)CSC1=Nc2ccccc2C2=NC(CCC(=O)NCc3ccco3)C(=O)N12` (stereo not drawn) the “activity change, negative = inhibition” value was 0.708%.
In the case of `O=C(NCc1cccnc1)C12CC3CC(CC(C3)C1)C2`, the “activity change, negative = inhibition” value was -8.11%.
For `NC(=O)c1ccc(Nc2ccc3nonc3c2[N+](=O)[O-])cc1`, the “activity change, negative = inhibition” value was 27.2%.
With `CC(=O)Nc1ccc(S(=O)(=O)N2CCC(C(=O)NC3CC3)CC2)cc1` the “activity change, negative = inhibition” value was 5.93%.
For `O=S(=O)(NCCS(=O)(=O)N1CCN(c2ccccc2)CC1)c1ccc(F)cc1`, the “activity change, negative = inhibition” value was -19.3%.
For `N#C/C(=C\C1=C(N2CCOCC2)C(=C\c2ccccc2)/CC1)C(=O)Nc1ccccc1F`, the “activity change, negative = inhibition” value was -23.8%.
In the case of `NC(=O)c1cc(S(=O)(=O)N2CCCC2)ccc1OCc1ccc(F)cc1`, the “activity change, negative = inhibition” value was -18.6%.
In the case of `CC(C)(C)OC(=O)NC(Cc1ccccc1)C(=O)NC(CSC1CCCCO1)C(=O)NN` (stereo not drawn), the “activity change, negative = inhibition” value was 29.4%.
In the case of `CCOC(=O)c1c(C)[nH]c2c1-c1ccccc1C(=O)C2=O`, the Potency was 1.47 µM (active).
In the case of `Cc1cc(C)c2c(-c3ccc(F)cc3)c(C#N)c(=O)n(C)c2n1`, the “activity change, negative = inhibition” value was -0.519%.
With `O=C(CSc1nnc2scc(-c3ccc(F)cc3)n12)NCc1ccco1` the “activity change, negative = inhibition” value was -10.2%.
With `CC(Cc1ccccc1)NCCC(c1ccccc1)c1ccccc1` (stereo not drawn) the Potency was 10.4 µM (active).
In the case of `COc1ccc(F)cc1C(=O)COC(=O)c1n[nH]c(=O)c2ccccc12`, the “activity change, negative = inhibition” value was -8.28%.
For `C#CC(CCN1CCCCC1)(OC)c1ccccc1` (stereo not drawn), the “activity change, negative = inhibition” value was 131%.
In the case of `O=C(Nc1ccc(S(=O)(=O)N2CCCC2)cc1Cl)C1=COCCO1`, the “activity change, negative = inhibition” value was -19.6%.
With `CCOC(=O)C1(Cc2ccccc2C)CCCN(C(=O)CN2C(=O)CSC2=O)C1` (stereo not drawn) the “activity change, negative = inhibition” value was 18%.
In the case of `O=C(N/N=C/c1ccc([N+](=O)[O-])o1)c1cccc(S(=O)(=O)N2CCOCC2)c1`, the Potency was 3.7 µM (active).
For `CCC(Oc1ccccc1C)C(=O)Nc1ccc(S(=O)(=O)Nc2cc(C)on2)cc1` (stereo not drawn), the “activity change, negative = inhibition” value was 2.5%.
With `CC1=C(C/C=C(\C)CCCC(C)CCCC(C)CCCC(C)C)C(=O)c2ccccc2C1=O` (stereo not drawn) the Potency was 10.7 µM (active).
In the case of `CCNC(=O)CN(c1ccc(C)cc1)S(=O)(=O)c1ccc(SC)cc1`, the “activity change, negative = inhibition” value was -15.6%.
In the case of `CCCCn1c(N)c(N(CCOC)C(=O)CSCC(=O)Nc2cccc(C)c2)c(=O)[nH]c1=O`, the “activity change, negative = inhibition” value was -10.7%.
In the case of `CCOc1ccc2nc(N(CCCN(C)C)C(=O)c3ccc(C(=O)c4ccccc4)cc3)sc2c1`, the Potency was 10.4 µM (active).
With `O=C(Nc1cccc(-n2cnnn2)c1)c1cccnc1` the “activity change, negative = inhibition” value was 18.8%.
In the case of `CCOC(=O)c1cccc(NC(=O)CN(c2ccc(C)cc2)S(=O)(=O)c2c(C)noc2C)c1`, the Potency was 8.28 µM (active).
With `N#Cc1ccc(Oc2cc(C(F)(F)F)nc(-c3ccccn3)n2)cc1` the “activity change, negative = inhibition” value was 22.8%.
In the case of `CCOC(=O)c1sc2nc(SC)nc(-c3ccccc3)c2c1N`, the “activity change, negative = inhibition” value was 10.1%.
In the case of `Cc1ccc(Oc2nc(-c3ccccn3)nc3ccccc23)cc1`, the Potency was 1.47 µM (active).
In the case of `O=C(c1cc(COc2cccc(C(F)(F)F)c2)on1)N1CCSCC1`, the “activity change, negative = inhibition” value was 5.36%.
With `CCCCN(CC)C(=O)c1ccc2c(c1)OCO2` the “activity change, negative = inhibition” value was -5.43%.
For `COc1cccc(C2=CC(=O)C[C@H](c3ccc(F)cc3)C2)c1OC`, the “activity change, negative = inhibition” value was 0%.
In the case of `O=S(=O)(c1cccc(-c2nnc(SC(F)F)n2-c2ccccc2)c1)N1CCCCC1`, the Potency was 11.7 µM (active).
With `COc1ccc(-c2nn(-c3ccccc3)cc2C(=O)Nc2nc(CC(C)=O)ns2)cc1` the “activity change, negative = inhibition” value was -13.6%.
For `O=C(O)c1ccc(Cn2c(=S)[nH]c3cc(Cl)ccc3c2=O)cc1`, the “activity change, negative = inhibition” value was 12.3%.
With `O=[N+]([O-])c1cc(C(F)(F)F)ccc1NCCc1ccncc1` the “activity change, negative = inhibition” value was -26%.
In the case of `O=S(=O)(c1ccccc1)c1nc(Cc2ccccc2)oc1N1CCOCC1`, the “activity change, negative = inhibition” value was 2.87%.
In the case of `CCCNC(=O)c1cnc(-c2ccccc2)nc1-c1ccccc1`, the “activity change, negative = inhibition” value was 0.447%.
In the case of `COCCCNC(=O)Cc1ccc(-n2c(C)nc3cccnc32)cc1`, the “activity change, negative = inhibition” value was 5.36%.
For `Cc1ccc(N2C(=O)C(Cc3ccccc3)NC2=S)cc1` (stereo not drawn), the “activity change, negative = inhibition” value was -18.5%.
With `NC(=O)C1CCN(C(=O)COc2cccc3cccnc23)CC1` the “activity change, negative = inhibition” value was 7.18%.
For `CSc1nccc(NC(=O)c2ccc(C(C)(C)C)cc2)n1`, the “activity change, negative = inhibition” value was 26.8%.
In the case of `COc1ccccc1C(=O)NC(=O)COC(=O)c1ccco1`, the “activity change, negative = inhibition” value was 0.409%.
Molecule `Cc1cc(C)n(-c2nc(C(F)(F)F)nc3ccccc23)n1` has an activity change, negative = inhibition of 31.4% [at 5.75 µM].
For `COc1ccc(CNS(=O)(=O)c2ccc(NC(=O)N3CCCCC3)cc2)cc1`, the “activity change, negative = inhibition” value was -5.79%.
For `COc1ccccc1OCC(=O)Nc1c2c(nn1-c1ccc(F)cc1)CS(=O)(=O)C2`, the Potency was 10.4 µM (active).
For `COc1ccc(CCNC(=O)Cn2c(=O)n(CC3CCCO3)c(=O)c3ccccc32)cc1OC` (stereo not drawn), the “activity change, negative = inhibition” value was -10.1%.
With `O=C(CCc1nnc(Cc2ccc3c(c2)OCO3)o1)NCCc1ccccc1Cl` the “activity change, negative = inhibition” value was 2.13%.
